These results are taken from ChEMBL document CHEMBL4513216, “Probing the Open Global Health Chemical Diversity Library for Multistage-Active Starting Points for Next-Generation Antimalarials” (ACS Infect Dis, 2020).

The campaign covered roughly 65,000 compounds. About 2,100 (3.2%) showed an effect of 50% or more. The median lay at about -52%. The entries come from a sample that favours strong results as a whole.

For the experiment, the system named is Plasmodium falciparum. Briefly: Screen against P. falciparum Asexual Blood Stage (ABS), at 5uM. Type of experiment: functional, Dd2. The note with it: tested at 5 uM.
Regarding `Cc1ccc(N(CCC#N)C(=O)CN2CCCC2c2ccsc2)cc1` (configuration not stated), the INHIBITION is 46.2%.
Take `CCSc1cncc(N2CCC(NC(=O)C3CCCCC3)CC2)n1`: the INHIBITION is recorded as -11.6%.
Under `Cc1cccc(CNC2CCCc3c2cnn3C)c1` (configuration not stated) stands -37.4%; under `Cc1ccc(-c2cc(CNc3ncnc4c3CCNCC4)no2)cc1`, 63.5%; under `CC1(C(=O)N2CCOCC2)CN(C2CCCCC2)CCO1` (configuration not stated), -82.9%.
Regarding `CSCc1noc(CNS(=O)(=O)c2cccc(C(=O)NC3CC3)c2)n1`, the INHIBITION was determined as -45.3%.
Under `COc1ncccc1CNC(=O)c1c(C)oc(C)c1C` stands 32.4%; under `Cc1nn(C)c(C)c1-c1ccnc(N(C)Cc2noc(C(C)C)n2)n1`, -25.3%; under `O=C(c1cnco1)N1CCC(Cc2cccc3ncccc23)CC1`, -2.05%.
As to `Cn1nc(C(=O)N2CCSCC2)cc1NC(=O)c1ccco1`, the INHIBITION was -104%.
As for `Cc1cccc(C(=O)N2CCC3(CC2)CC(c2cnn(C)c2)CO3)c1` (configuration not stated), the INHIBITION is reported as -85.1%.
On to `Cc1ccc(CNCC2CCN(CCO)CC2)cc1`, for which the INHIBITION is on record as 13%.
The result for `COc1c(CNCc2ccccc2Cn2cccn2)c(C)nn1C` reads 57.4%.
The result for `COc1cccc(F)c1CN1CCC(c2nc(C)cc(C)n2)C1` (configuration not stated) reads 23.3%.
Under `Cc1ccc2c(c1)CN(C(=O)c1cccnc1)C(CN(C)C)CO2` (configuration not stated) stands 29.2%; under `CN(C)C1CCC2(CCN(Cc3nccn3C)CC2)c2ccccc21` (configuration not stated), 24.3%.
Regarding `OCCOc1ccccc1CN1CCCC(O)(CO)C1` (configuration not stated), the INHIBITION was determined as -48.1%.
The result for `O[C@@H]1C[C@H]2CN(Cc3ccccc3Cl)[C@H](Cc3ccccc3)CN2C1` reads 56.3%; that for `CCN1CC(C)(C)CN(C(=O)CCc2ccccc2)CC1=O`, -37%; that for `CN(CCc1ccccc1)C1CCCN(Cc2nccn2C)C1` (configuration not stated), 22.1%.
The result for `Cc1ccccc1C(=O)Nc1ccc(OC2CCN(C)CC2)cc1` reads -41.5%; that for `Cn1cc(C(=O)N2CCCC(c3cnccn3)C2)cn1` (configuration not stated), -55.6%; that for `COc1ccc(OC)c(CNCc2c(C(C)C)nn(C)c2N(C)C)c1`, 69.3%.
Turning to `c1ccc(-c2nnc3n2CCN(Cc2ccc4c(c2)OCCO4)C3)cc1`, the INHIBITION turned out to be 58.5%.
The result for `Cc1ccccc1N1CC2(CCN(c3nncs3)C2)CC1=O` (configuration not stated) reads -152%; that for `Cc1noc(C)c1-c1cccc(C2CCN(S(=O)(=O)N(C)C)CC2)n1`, -81.4%; that for `Cc1cccc(C(=O)N2CC[C@@H]3[C@H]2CCC(=O)N3c2ccccc2)n1`, -87%.
As for `COc1ccc(C[C@H]2CN(c3nnc(C)s3)CC[C@@H]2OC)cc1`, the INHIBITION was -16%.
Turning to `COC(=O)CC1CCCCN1CC(=O)Nc1ccc(F)cc1Cl` (configuration not stated), the INHIBITION is listed as -174%.
As to `O=c1[nH]nc2c(N3CCOCC3)nccn12`, the INHIBITION is given as -25.9%.
The result for `CN(C)CC(C)(O)CNC(=O)Nc1sc2ccccc2c1Cl` (configuration not stated) reads 63.2%.
As for `CS(=O)(=O)N1CC2(CCCN2Cc2ccc(Cl)cc2)Cc2ccccc21` (configuration not stated), the INHIBITION was -33%.
The result for `CCc1c(C)sc2c1c(N)nc(=O)n2CCCN(C)C` reads -147%; that for `Cc1n[nH]c(C)c1C1COCCN1C(=O)c1ccccc1` (configuration not stated), -119%; that for `COc1cccc(C(O)CNC(=O)CC2CCCCC2)c1` (configuration not stated), -143%.
The result for `O=C(c1cnc(C2CC2)nc1)N1CCCC(c2nccs2)C1` (configuration not stated) reads -138%; that for `c1cc2c(cc1CSCc1noc(C3CC3)n1)OCCO2`, -17%.
Under `O=C(Cc1ccccc1)NCCNCc1cccc(O)c1` stands 6.4%.
`COCCn1cncc1CN1CCCC(C)(c2ccccc2)C1` (configuration not stated): the INHIBITION came to 61.5%.
Under `c1cnnc(NCC2CN(Cc3ccon3)CCO2)c1` (configuration not stated) stands -114%.
Under `CC(C)c1cc(NC(=O)c2ccncc2)[nH]n1` stands -134%; under `Cc1ccc(CCNc2nc(-c3ccncc3)nc3c2CCNCC3)o1`, -88.2%.
On to `O=C1C(N2CC[C@@H](O)C2)CCCN1Cc1cccc(C(F)(F)F)c1` (some centres not stated), for which the INHIBITION is reported as -51.6%.
The result for `Cc1nc(CN2CCCCC2CCc2ccc(O)cc2)no1` (configuration not stated) reads -168%; that for `COCCN1CC[C@@H]2OC[C@H](C(=O)N(C)Cc3ccccn3)C[C@@H]2C1`, 11.1%.
The result for `O=C(CC1CC1)NCc1cn2c(n1)CN(Cc1cccc(F)c1)CC2` reads -52%; that for `Cc1nc(C)n(CC2CCCCN2Cc2nc(-c3ccco3)no2)n1` (configuration not stated), 61.7%.
The result for `CCN(Cc1ccccn1)Cc1cc(Cl)ccc1OC` reads -28.3%.
Consider `CO[C@H]1CCN(Cc2nccs2)C[C@@H]1Cc1ccccc1`, for which the INHIBITION amounted to -25.6%.
Under `Cc1cnn(CC(C)NCc2ccc(OCc3cccnc3)cc2)c1` (configuration not stated) stands 36.7%; under `CCCn1cc(CN2CCC(c3[nH]ncc3S(C)(=O)=O)C2)cn1` (configuration not stated), -45.2%; under `c1ccc2c(c1)ccn2CCCNC1CCOC2(CCOCC2)C1` (configuration not stated), 61.8%.
Turning to `CC(Nc1cnn(C)c(=O)c1Cl)c1ccc(F)cc1` (configuration not stated), the INHIBITION is on record as -75.2%.
On to `COCCN(C/C=C/c1ccccc1)Cc1ccccn1`, for which the INHIBITION is listed as 23.1%.
Under `Cc1cc(C(=O)N2CCCCC2C)ccc1NC(=O)N1CCOCC1` (configuration not stated) stands -137%; under `CCOCC1CCN(C(=O)Nc2ccc3c(c2)CCCN3C)C1` (configuration not stated), 58.9%.
Under `COc1ccc(-c2cc(C3CCNCC3)nc(C)n2)cc1` stands -57.7%; under `O=C(C1NCCc2[nH]cnc21)N1CCC2(C=Cc3ccccc32)CC1` (configuration not stated), -16.1%; under `Cc1cccc(CNCC2(O)CCCN(CC3CCCCC3)C2=O)n1` (configuration not stated), -3.18%.
Under `OCCN1CCC2(CCc3cc(-c4ccoc4)ccc32)CC1` stands 61.2%; under `CC(C#N)CSc1ccccc1NCC(=O)Nc1ccccc1` (configuration not stated), -67.8%.
In the case of `O=C1CNc2ncnc(Nc3cnn(Cc4ccc(F)cc4)c3)c2N1`, the INHIBITION is recorded as -134%.
Regarding `O=C(CNCC1(O)CCCN(Cc2cccc(F)c2F)C1=O)NC1CC1` (configuration not stated), the INHIBITION is -93.9%.
On to `COc1c(CNC2CCc3cc(F)ccc32)c(C(C)C)nn1C` (configuration not stated), for which the INHIBITION came to 59.7%.
The result for `O=C(Nc1cccc(F)c1)C1CCCN1c1nccs1` (configuration not stated) reads -77.8%; that for `CCOc1nnc(CN(CC)CC(=O)Nc2c(F)cccc2F)s1`, -13.5%.
Take `COCCN1CCO[C@@H]2CN(C(=O)Cc3ccc(F)cc3)CC[C@@H]2C1`: the INHIBITION is recorded as 12%.
